Results reported in PubChem BioAssay AID1159580 (chemical genetic matrix, 2015).
Screen size: about 5,500 compounds; about 2,000 (36%) were called active. Roughly 18% stayed inconclusive and do not appear here. Rule as the data show it: active = normalized growth mostly below about 0.91 (no sharp cut-off); inconclusive = no clear call, values can overlap the other calls; inactive = mostly above about 0.92. The list shows a part of the results.

Experiment: chemical genetic growth profiling, strain panel (AID 1159580);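 also: tested at 20 µM; growth read once vehicle control cultures reached saturation at 30 °C; 1 = growth at the plate median or of vehicle wells; lower values mean less growth of the strain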
Conditions: growth OD

Measured: normalized growth

OCC(O)CN1CCN(c2ccccc2)CC1 (configuration not stated)
inactive: S. cerevisiae deletion strains, locus YJR075W, strain HOC1, stronger effect = lower value 0.987 | S. cerevisiae deletion strains, locus YKL009W, strain mrt4, stronger effect = lower value 1.01 | S. cerevisiae deletion strains, locus YKL068W, stronger effect = lower value 0.994 | S. cerevisiae deletion strains, locus YKL085W, strain MDH1 (second series), stronger effect = lower value 0.99 | S. cerevisiae deletion strains, locus YKL085W, strain MDH1, stronger effect = lower value 0.99 | S. cerevisiae deletion strains, locus YKL160W, strain elf1, stronger effect = lower value 0.958 | S. cerevisiae deletion strains, locus YKL190W, strain CNB1, stronger effect = lower value 1.01 | S. cerevisiae deletion strains, locus YKR001C, strain vps1, stronger effect = lower value 1 | S. cerevisiae deletion strains, locus YKR026C, strain gcn3, stronger effect = lower value 0.977 | S. cerevisiae deletion strains, locus YKR091W, strain srl3, stronger effect = lower value 0.982 | S. cerevisiae deletion strains, locus YLL001W, strain dnm1, stronger effect = lower value 0.988 | S. cerevisiae deletion strains, locus YLL026W, stronger effect = lower value 0.988 | S. cerevisiae deletion strains, locus YLL041C, strain sdh2, stronger effect = lower value 0.975 | S. cerevisiae deletion strains, locus YLR027C, strain aat2, stronger effect = lower value 0.992 | S. cerevisiae deletion strains, locus YLR039C, strain RIC1, stronger effect = lower value 1.04 | S. cerevisiae deletion strains, locus YLR058C, strain SHM2, stronger effect = lower value 0.994 | S. cerevisiae deletion strains, locus YLR102C, strain apc9, stronger effect = lower value 1 | S. cerevisiae deletion strains, locus YLR113W, strain HOG1, stronger effect = lower value 0.999 | S. cerevisiae deletion strains, locus YLR221C, strain rsa3, stronger effect = lower value 0.973 | S. cerevisiae deletion strains, locus YLR258W, strain gsy2, stronger effect = lower value 0.992 | S. cerevisiae deletion strains, locus YLR262C, strain YPT6 (second series), stronger effect = lower value 0.959 | S. cerevisiae deletion strains, locus YLR262C, strain YPT6, stronger effect = lower value 1.05 | S. cerevisiae deletion strains, locus YLR268W, strain sec22, stronger effect = lower value 0.953 | S. cerevisiae deletion strains, locus YLR320W, strain mms22, stronger effect = lower value 1 | S. cerevisiae deletion strains, locus YLR330W, strain CHS5, stronger effect = lower value 1.02 | S. cerevisiae deletion strains, locus YLR342W, strain FKS1 (second series), stronger effect = lower value 1.02 | S. cerevisiae deletion strains, locus YLR342W, strain FKS1, stronger effect = lower value 0.993 | S. cerevisiae deletion strains, locus YLR357W, strain rsc2, stronger effect = lower value 0.987 | S. cerevisiae deletion strains, locus YLR370C, strain arc18, stronger effect = lower value 0.978 | S. cerevisiae deletion strains, locus YLR371W, strain rom2, stronger effect = lower value 1 | S. cerevisiae deletion strains, locus YLR384C, strain iki3, stronger effect = lower value 0.987 | S. cerevisiae deletion strains, locus YLR418C, strain cdc73, stronger effect = lower value 0.971 | S. cerevisiae deletion strains, locus YML016C, strain PPZ1, stronger effect = lower value 0.992 | S. cerevisiae deletion strains, locus YML032C, strain rad52, stronger effect = lower value 0.988 | S. cerevisiae deletion strains, locus YML120C, strain ndi1, stronger effect = lower value 0.982 | S. cerevisiae deletion strains, locus YML124C, strain tub3, stronger effect = lower value 0.989 | S. cerevisiae deletion strains, locus YMR058W, strain fet3, stronger effect = lower value 0.969 | S. cerevisiae deletion strains, locus YMR078C, strain ctf18, stronger effect = lower value 0.978 | S. cerevisiae deletion strains, locus YMR125W, strain sto1, stronger effect = lower value 0.995 | S. cerevisiae deletion strains, locus YMR129W, stronger effect = lower value 0.981 | S. cerevisiae deletion strains, locus YMR205C, strain PFK2, stronger effect = lower value 1.01 | S. cerevisiae deletion strains, locus YMR223W, strain ubp8, stronger effect = lower value 1.01 | S. cerevisiae deletion strains, locus YMR231W, strain pep5, stronger effect = lower value 0.989 | S. cerevisiae deletion strains, locus YMR263W, strain SAP30, stronger effect = lower value 0.989 | S. cerevisiae deletion strains, locus YMR307W, strain GAS1, stronger effect = lower value 1.03 | S. cerevisiae deletion strains, locus YNL067W, strain RPL9B, stronger effect = lower value 0.988 | S. cerevisiae deletion strains, locus YNL071W, strain lat1, stronger effect = lower value 0.985 | S. cerevisiae deletion strains, locus YNL128W, strain TEP1, stronger effect = lower value 1 | S. cerevisiae deletion strains, locus YNL153C, strain GIM3, stronger effect = lower value 0.988 | S. cerevisiae deletion strains, locus YNL183C, strain NPR1, stronger effect = lower value 0.908 | S. cerevisiae deletion strains, locus YNL209W, strain ssb2, stronger effect = lower value 0.983 | S. cerevisiae deletion strains, locus YNL233W, strain BNI4, stronger effect = lower value 1.01 | S. cerevisiae deletion strains, locus YNL248C, strain rpa49, stronger effect = lower value 0.925 | S. cerevisiae deletion strains, locus YNL250W, strain rad50, stronger effect = lower value 0.988 | S. cerevisiae deletion strains, locus YNL271C, strain bni1, stronger effect = lower value 0.985 | S. cerevisiae deletion strains, locus YNL298W, strain CLA4, stronger effect = lower value 0.985 | S. cerevisiae deletion strains, locus YNL307C, strain MCK1, stronger effect = lower value 0.997 | S. cerevisiae deletion strains, locus YNL322C, strain KRE1 (second series), stronger effect = lower value 0.97 | S. cerevisiae deletion strains, locus YNL322C, strain KRE1, stronger effect = lower value 1 | S. cerevisiae deletion strains, locus YNR049C, strain mso1, stronger effect = lower value 0.974 | S. cerevisiae deletion strains, locus YNR052C, strain pop2, stronger effect = lower value 1 | S. cerevisiae deletion strains, locus YOL006C, strain TOP1, stronger effect = lower value 0.981 | S. cerevisiae deletion strains, locus YOL012C, strain htz1 0.702 | S. cerevisiae deletion strains, locus YOL147C, strain pex11, stronger effect = lower value 0.991 | S. cerevisiae deletion strains, locus YOR001W, strain rrp6, stronger effect = lower value 0.943 | S. cerevisiae deletion strains, locus YOR061W, strain CKA2, stronger effect = lower value 0.999 | S. cerevisiae deletion strains, locus YOR069W, strain VPS5, stronger effect = lower value 0.986 | S. cerevisiae deletion strains, locus YOR070C, strain gyp1, stronger effect = lower value 0.992 | S. cerevisiae deletion strains, locus YOR080W, strain dia2, stronger effect = lower value 0.988 | S. cerevisiae deletion strains, locus YOR083W, strain WHI5, stronger effect = lower value 0.934 | S. cerevisiae deletion strains, locus YOR106W, strain vam3, stronger effect = lower value 0.943 | S. cerevisiae deletion strains, locus YOR136W, strain idh2, stronger effect = lower value 0.994 | S. cerevisiae deletion strains, locus YOR144C, strain elg1, stronger effect = lower value 0.993 | S. cerevisiae deletion strains, locus YOR184W, strain ser1, stronger effect = lower value 1 | S. cerevisiae deletion strains, locus YOR231W, strain MKK1, stronger effect = lower value 0.979 | S. cerevisiae deletion strains, locus YOR265W, strain rbl2, stronger effect = lower value 0.985 | S. cerevisiae deletion strains, locus YOR270C, strain vph1, stronger effect = lower value 0.981 | S. cerevisiae deletion strains, locus YOR290C, strain snf2, stronger effect = lower value 0.962 | S. cerevisiae deletion strains, locus YOR316C, strain cot1, stronger effect = lower value 0.985 | S. cerevisiae deletion strains, locus YPL051W, strain arl3, stronger effect = lower value 0.974 | S. cerevisiae deletion strains, locus YPL055C, strain LGE1, stronger effect = lower value 1 | S. cerevisiae deletion strains, locus YPL078C, strain atp4, stronger effect = lower value 0.932 | S. cerevisiae deletion strains, locus YPL106C, strain sse1, stronger effect = lower value 0.961 | S. cerevisiae deletion strains, locus YPL240C, strain hsp82, stronger effect = lower value 0.972 | S. cerevisiae deletion strains, locus YPL241C, strain CIN2, stronger effect = lower value 0.997 | S. cerevisiae deletion strains, locus YPL256C, strain CLN2, stronger effect = lower value 0.964 | S. cerevisiae deletion strains, locus YPR119W, strain clb2, stronger effect = lower value 0.992 | S. cerevisiae deletion strains, locus YPR141C, strain kar3, stronger effect = lower value 0.987 | S. cerevisiae deletion strains, locus YPR163C, strain tif3, stronger effect = lower value 0.988 | S. cerevisiae deletion strains, locus YPR167C, strain met16, stronger effect = lower value 0.989 | S. cerevisiae deletion strains, strain wtn01, stronger effect = lower value 0.95 | S. cerevisiae strains, strain wild type, stronger effect = lower value 1
